Assay outcomes from PubChem.
Cav3 T inh: Cav3.2 calcium influx blockers – cell-based, Fluo-4 calcium fluorescence, FDSS, MLSMR library, primary screen; 4% of 100,000 active; Cav3.2-expressing cells; active compounds read low; AID 449739, 2010; B-score at 10 µM; Voltage-dependent T-type calcium channel subunit alpha-1H (Homo sapiens), O95180;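 active means single-dose well whose peak fluorescence ratio is a statistical outlier from its plate by either plate-standardised score or position-corrected B-score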
M1 agonist: M1 muscarinic receptor agonists, primary screen, CHO-M1 cells, Fluo-4 calcium, agonist mode; Fluo-4 calcium fluorescence; active compounds read high; Muscarinic acetylcholine receptor M1; AID 626, 2007; 3% of 64,000 active; B-score at 10 µM;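 active means fluorescence rise, raw or as B-score row- and column-corrected plate score, outside the 99.7% band of its plate's samples, either direction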
M1 antagonist: antagonists of rat M1 muscarinic receptor | 3.4% of 64,000 active | B-score at 10 µM | CHO-M1 cells, Fluo-4 calcium, ACh EC80 antagonist mode; active compounds read low;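 active means calcium fluorescence response, raw or row-and-column corrected B-score, differing from the plate sample mean either way at a set confidence level, mostly lower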
Target sequence (P08482 whole entry, looked up): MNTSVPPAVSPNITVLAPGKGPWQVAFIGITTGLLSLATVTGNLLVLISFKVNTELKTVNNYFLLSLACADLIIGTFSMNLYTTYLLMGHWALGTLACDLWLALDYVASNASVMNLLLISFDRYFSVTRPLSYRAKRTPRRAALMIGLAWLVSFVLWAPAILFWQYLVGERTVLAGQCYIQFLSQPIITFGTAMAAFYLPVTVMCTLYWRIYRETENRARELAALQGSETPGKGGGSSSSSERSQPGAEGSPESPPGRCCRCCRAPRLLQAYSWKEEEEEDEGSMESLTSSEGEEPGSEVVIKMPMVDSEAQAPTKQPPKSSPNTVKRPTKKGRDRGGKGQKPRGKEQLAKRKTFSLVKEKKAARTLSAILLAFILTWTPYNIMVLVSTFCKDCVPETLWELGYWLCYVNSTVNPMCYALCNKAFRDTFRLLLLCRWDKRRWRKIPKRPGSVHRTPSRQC
Her2 expr inh: inhibitors of Her2 protein expression, primary screen, SKBR-3 cells, AlphaScreen, 66K library; SKBR-3 HER2 protein level, 18-24 h; active compounds read low; HER2 level % of control, % at 10 µM; 0.69% of 65,000 active; AID 645, 2007;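 active means HER2 level under 5% of the carrier-only control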;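 further: 100% = DMSO carrier and 0% = 500 nM PU-H71 HSP90 inhibitor; lower value means stronger loss of Her2 protein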
PLAP activator: PLAP enzyme activators, biochemical, luminescence, HTS; Alkaline phosphatase, placental type (Homo sapiens), P05187; purified PLAP enzyme, luminescent substrate read-out; active compounds read high; activation fold at 20 µM; 1.2% of 96,000 active; in the data active means activation fold above about 2
Numbers without * were called inactive; nt = no result given. Sampled rows, rich in hits. Any-hit rate of the full collection: about 7.9%.

SMILES	Cav3 T inh	M1 agonist	M1 antagonist	Her2 expr inh	PLAP activator
CCOC(=O)c1[nH]c2ccc(OC)cc2c1NC(=O)NC(C)C	1.2	nt	nt	nt	0.9
O=C(Nc1nc(-c2cccs2)cs1)c1ccc(S(=O)(=O)N2CCCCC2)cc1	-6.1*	0.1	-0.56	28	1.1
Clc1cccc(/C=N\Nc2nccs2)c1	-0.3	nt	nt	nt	2.1*
Cc1nc2cc(-c3ccccc3)nn2c(C)c1CCC(=O)N1CCN(c2ccccc2)CC1	-6*	nt	nt	nt	1.6
COc1ccccc1N(CC(=O)Nc1cc(C)on1)S(=O)(=O)c1ccc(Cl)cc1	-2.4*	nt	nt	nt	0.8
Cc1c(CCC#N)c(N2CCN(C3CCCCC3)CC2)n2c(nc3ccccc32)c1C#N	nt	-0.0038	-1.1	-16*	nt
O=C(CSc1nc2ccc([N+](=O)[O-])cc2[nH]1)NCCc1ccccc1	-1.5	nt	nt	nt	1.3
COc1ccc(Cl)cc1-c1n[nH]c(=S)n1C1CCCCC1	-5*	nt	nt	nt	2.4*
Cc1ccc(Cn2cccc(NC(=O)NC3CCCCC3)c2=O)cc1	-4.1	nt	nt	nt	0.9
CCOC(=O)c1c(N)sc(C(O)(C(F)(F)F)C(F)(F)F)c1-c1ccc(F)cc1	-4.9*	nt	nt	nt	1.3
CCCc1cc(=O)n2[nH]c(-c3ccc(OC)cc3)nc2n1	-0.36	nt	nt	nt	0.8
CN(CCOc1ccccc1)S(=O)(=O)c1ccc2oc3ccccc3c2c1	-5.4*	nt	nt	nt	0.9
COC(=O)CN1CCN(C(=O)c2ccc(F)cc2)c2ccccc2C1	0.42	1.7	-0.018	80	1.3
O=C(Nc1nnc(C(F)(F)F)s1)C1COc2ccccc2O1 (centres undefined)	-4.2*	nt	nt	nt	1.1
O=C(O)C1=C[C@H](C2CC2)C[C@H](OCCCCO)O1	-0.013	nt	nt	nt	nt
Cc1cccc(NC(=S)NNC(=O)c2csc(C(C)C)c2)c1	-5.5*	nt	nt	nt	nt
CC(C)OC(=O)c1c(N)n(CCCN2CCOCC2)c2nc3ccccc3nc12	1.6	nt	nt	nt	1.6
COc1ccc(CCNC(=O)C2CCN(Cc3nc(-c4cccc(Cl)c4)oc3C)CC2)cc1OC	nt	-0.28	0.3	81	2.2*
O=C(O)CCCCCNC(=O)CCn1cnc2ccccc2c1=O	0.61	-0.084	0.16	83	1
c1ccc(CCSc2nccn2-c2ccccc2)cc1	-3.3	nt	nt	nt	0.8
Fc1ccc2[nH]c3c(N4CCN(C5CCCCC5)CC4)ncnc3c2c1	nt	-0.32	-1	69	2.3*
COc1ccc(NC(=O)Nc2cccc(C)n2)cc1	-4.2*	-0.16	0.048	89	1
COc1ccccc1-n1cnnc1SC1CCOC1=O (centres undefined)	nt	0.55	2.8*	114	1
O=C(NCc1ccco1)C(c1ccco1)N(CCc1ccccc1)C(=O)Cn1nnc2ccccc21 (centres undefined)	-6.2*	-0.65	0.36	95	1
CCc1ccc(CSc2nccn2-c2ccccc2)cc1	-5.4*	nt	nt	nt	0.8
SMILES	Cav3 T inh	M1 agonist	M1 antagonist	Her2 expr inh	PLAP activator
O=C(Nc1ccc(S(=O)(=O)N2CCOCC2)cc1)C1CCCCC1	0.21	0.31	0.38	135	0.9
Cc1ccc(OCC(=O)c2c(O)c3ccccc3oc2=O)cc1C	-8.3*	nt	nt	nt	0.9
CSCCC(NS(=O)(=O)c1ccc(Cl)cc1)C(=O)OCC(=O)NC1CC1 (centres undefined)	-0.23	nt	nt	nt	0.9
Cc1ccc(CNC(=O)c2nnn(-c3cccc(C)c3)c2N)cc1	-5.4*	-0.4	-0.96	125	0.9
Cc1cc(NC(=O)COc2ccc(Cl)cc2Cl)n(-c2ccccc2)n1	0.015	nt	nt	nt	0.9
COC(=O)c1sc(S(=O)(=O)N2CCC(C(=O)O)CC2)c(C(=O)OC)c1C	0.29	nt	nt	nt	0.9
CCC(=O)N1CCCc2cc(S(=O)(=O)N3CCCc4ccccc43)ccc21	-1.4	-0.55	0.67	91	1.7
COC(=O)c1ccc(NC(=O)CSc2nnc(COc3ccccc3)n2C)cc1	0.023	-0.16	0.42	93	0.8
O=C(CSc1ccc(Cl)cc1Cl)N1CCC(c2nc3ccccc3s2)CC1	-1.4	nt	nt	nt	1.3
CC(C)CC(NS(=O)(=O)c1ccc2c(c1)oc(=O)n2C)C(=O)N1CC=C(c2ccccc2)CC1 (centres undefined)	0.28	-0.51	0.0054	104	2.5*
Cc1cccc(-n2c(SCc3cc(=O)n4c(C)cccc4n3)nc3[nH]ncc3c2=O)c1	nt	nt	nt	nt	2.8*
Cc1ccc(S(=O)(=O)NC(=O)Nc2c(C)n(C)n(-c3ccccc3)c2=O)cc1	0.94	0.52	0.24	98	1.1
Cc1ccc(C(c2sc3nc(C)nn3c2O)N2CCN(c3ccccc3F)CC2)cc1 (centres undefined)	-5.5*	0.3	0.23	-18*	1
